{"source": "ChEMBL document CHEMBL3988442", "about": "“University of Dundee, Small-Polar-MMV Screening Library” (2021)", "note": "Hit rate of the full screen: of about 53,000 compounds, about 900 (1.7%) showed an effect of 50% or more. The entries come from a sample that favours strong results as a whole."}
{"test_system": "Mycobacterium tuberculosis", "assay": "Cornell - Phenotypic assay to identify agents that inhibit growth of Mycobacterium tuberculosis", "assay_type": "functional", "design": "scale not given: direction of the effect not stated beside the values", "conditions": "10 mM as filed; unlikely as a test dose", "units": {"Percent Effect": "%"}}
{"molecule": "O=C1CN([C@@H]2CC[C@@H](NS(=O)(=O)c3ccccc3F)[C@H]2O)CCN1", "Percent Effect": -3.18}
{"molecule": "CC(C)CCc1n[nH]c(C(=O)O)c1I", "Percent Effect": 42.63}
{"molecule": "CC(=O)N1CCC(c2nccnc2Nc2ncc(C)s2)CC1", "Percent Effect": 21.23}
{"molecule": "CC1Cc2ccccc2N1Cc1occc1C(=O)O", "note": "(stereo not drawn)", "Percent Effect": -3.286}
{"molecule": "CCc1nccn1C1CCCN(C(=O)c2c(C)nsc2NC)C1", "note": "(stereo not drawn)", "Percent Effect": -1.736}
{"molecule": "NC(=O)c1cnc(NC2CCC(c3ccccc3)CC2)c(Cl)c1", "note": "(stereo not drawn)", "Percent Effect": 57.03}
{"molecule": "COc1ccc2c(c1)OCC(Cc1cc(C(=O)N3CCCC3)ccn1)C2", "note": "(stereo not drawn)", "Percent Effect": 3.952}
{"molecule": "CCc1ccc(-c2ncc3c(n2)N(C)CCN(CCN(C)C)C3=O)cc1", "Percent Effect": 13.52}
{"molecule": "COc1cc(C#N)ccc1OC12CCCN(CC1)C2", "note": "(stereo not drawn)", "Percent Effect": 14.23}
{"molecule": "Cc1nc(-c2ccncc2)nc(N(C)CCc2ccncc2)c1C", "Percent Effect": -4.993}
{"molecule": "Cc1cccc(NC(C)C(=O)Nc2nccs2)c1", "note": "(stereo not drawn)", "Percent Effect": 6.251}
{"molecule": "CN(CCc1nc2ccccc2c(=O)[nH]1)CCC(F)(F)F", "Percent Effect": 95.2}
{"molecule": "CNC(=O)NC(=O)CN(C)C(c1cccnc1)c1ccc(F)cc1F", "note": "(stereo not drawn)", "Percent Effect": 14.91}
{"molecule": "c1ccc(-c2cc(CN3C[C@@H]4CC[C@H](C3)N(CC3CC3)C4)on2)cc1", "Percent Effect": 34.91}
{"molecule": "Cc1ccc(C(=O)N2CC(=O)N(Cc3ccco3)CC(O)C2)cc1", "note": "(stereo not drawn)", "Percent Effect": 7.151}
{"molecule": "O=C(c1ccnnc1)N1CC[C@@H](O)[C@@H]1Cc1ccccc1", "Percent Effect": -23.76}
{"molecule": "O=C(CNC1(c2ccc(Cl)cc2)CCOCC1)NC1CCCC1", "Percent Effect": 28.07}
{"molecule": "Cc1ccc(N2CCCC3(COCCN(c4nccs4)C3)C2)nn1.O=C(O)C(F)(F)F.O=C(O)C(F)(F)F", "note": "(stereo not drawn)", "Percent Effect": 20.96}
{"molecule": "Cc1noc(C)c1C(=O)N1CCCC1(C)C(=O)NC1CCCC1", "note": "(stereo not drawn)", "Percent Effect": -3.819}
{"molecule": "c1ccc(-n2ncc(CN3CCCC(Cn4cncn4)C3)n2)cc1", "note": "(stereo not drawn)", "Percent Effect": 2.145}
{"molecule": "CC(C)c1nc(-c2cc(C(=O)NCCCO)c3ccccn23)cs1", "Percent Effect": 21.42}
{"molecule": "O=C(N1CCCO1)[C@@]12CCO[C@@H]1CCN(Cc1ccccn1)C2.O=C(O)C(F)(F)F.O=C(O)C(F)(F)F", "Percent Effect": 16.34}
{"molecule": "CC(C)OCCC(=O)NCCc1csc(N2CCCC2)n1", "Percent Effect": -16.85}
{"molecule": "O=C(NCC(Cc1cccc(F)c1)N1CCCC1=O)c1ccc(=O)[nH]n1", "note": "(stereo not drawn)", "Percent Effect": 14.14}
{"molecule": "CCn1cc(S(=O)(=O)NCC2(N3CCOCC3)CCCCC2)c(C)n1", "Percent Effect": -12.17}
{"molecule": "Cc1nc(N)cc(N2CCCC(COc3cccc(F)c3)C2)n1", "note": "(stereo not drawn)", "Percent Effect": 43.67}
{"molecule": "CCN(C)S(=O)(=O)N1CCCC(c2nc(-c3ccccc3)c[nH]2)C1", "note": "(stereo not drawn)", "Percent Effect": -4.787}
{"molecule": "N#Cc1c(Cl)nsc1NCc1ccc(N2CCCC(C(N)=O)C2)cc1", "note": "(stereo not drawn)", "Percent Effect": 80.86}
{"molecule": "CCCC(=O)NCCc1cc(NC)nc(-c2ccccn2)n1", "Percent Effect": 8.218}
{"molecule": "CCOc1cccc2c1OCC(C(=O)NS(=O)(=O)c1ccc(C)s1)=C2", "Percent Effect": 107.6}
{"molecule": "Cc1cnn(CC(C)NCc2csc(-c3cccs3)n2)c1", "note": "(stereo not drawn)", "Percent Effect": 3.673}
{"molecule": "COc1ccc(OCc2cc(C(=O)N3CCSCC3)n[nH]2)c(Cl)c1", "Percent Effect": 54.8}
{"molecule": "O=C(c1cc(C2CC2)on1)N1C[C@H]2CC[C@](O)(c3ccccc3F)[C@H]2C1", "Percent Effect": 7.092}
{"molecule": "Cc1cccc(CN2Cc3ccnn3CC(COCC3CC3)C2)n1.O=C(O)C(F)(F)F", "note": "(stereo not drawn)", "Percent Effect": 10.51}
{"molecule": "Cc1cc(F)ccc1N1CCCC(NC2CCSCC2)C1=O", "note": "(stereo not drawn)", "Percent Effect": -0.6719}
{"molecule": "COc1cccc(NC(=O)C(C)Cn2cc(Cl)cn2)c1", "note": "(stereo not drawn)", "Percent Effect": 52.64}
{"molecule": "CC(Cn1cccn1)NCc1csc(-c2ccccc2)n1", "note": "(stereo not drawn)", "Percent Effect": 63.3}
{"molecule": "CC1CC(=O)c2cc(C(=O)N3CCN(C)CC3)c(=O)[nH]c2C1", "note": "(stereo not drawn)", "Percent Effect": 4.231}
{"molecule": "O=C(c1ccc[nH]1)N(Cc1ccc(O)cc1)CC1CC1", "Percent Effect": 43.3}
{"molecule": "CCOc1ccccc1-c1cc(N)[nH]n1.Cl", "Percent Effect": 108.1}
{"molecule": "COCCN1CC[C@]2(CN(C(=O)c3ccc[nH]3)C[C@H]2C)C1=O", "Percent Effect": 14.18}
{"molecule": "O=C(NCC1(O)COCCN(Cc2cccc(O)c2)C1)c1ccccn1", "note": "(stereo not drawn)", "Percent Effect": -47.38}
{"molecule": "COc1cccc(C(=O)NS(=O)(=O)c2cc(Cl)sc2Cl)c1OC(F)F", "Percent Effect": 16.97}
{"molecule": "O=C(C[C@@H]1COC[C@H]2CN(Cc3ccc(F)cc3)C[C@@H]12)N1CCCC1.O=C(O)C(F)(F)F", "Percent Effect": -5.358}
{"molecule": "Fc1cccnc1O[C@@H]1CN(Cc2ccccn2)[C@@H]2CCCO[C@@H]21.O=C(O)C(F)(F)F.O=C(O)C(F)(F)F", "Percent Effect": 2.355}
{"molecule": "Cc1cccc2c1C(=O)NC1(CCOCC1)N2", "Percent Effect": 17.55}
{"molecule": "CCn1nccc1CN(C)C(=O)Cn1nc(C)c(C)c1C", "Percent Effect": 1.975}
{"molecule": "CCS(=O)(=O)NCCNc1cc(-n2cccc2)ncn1", "Percent Effect": 13.54}
{"molecule": "CCN(CC)S(=O)(=O)N1CC[C@H](c2ccccc2)[C@@H]2[C@H]1CCCCN2C", "Percent Effect": 1.905}
{"molecule": "Cc1nc(-c2cccc(N3CCC(N4CCCC(C#N)C4)CC3)c2)cs1", "note": "(stereo not drawn)", "Percent Effect": 11.96}
{"molecule": "COC(=O)COn1c(SC)nc2ccccc2c1=O", "Percent Effect": 75.88}
{"molecule": "CN(C)c1cc(C2CCCNC2)ccn1.Cl.Cl", "note": "(stereo not drawn)", "Percent Effect": 40.71}
{"molecule": "Cc1ccc(NCC2(O)CCNCC2)cc1C", "Percent Effect": -25.1}
{"molecule": "Cc1cc(N2CCC(O)(CN(C)C(=O)CCN)C2)c2cnccc2n1", "note": "(stereo not drawn)", "Percent Effect": 27.99}
{"molecule": "CN1CCN(CC(CC(=O)Nc2ccc(Cl)cc2)C(=O)O)CC1", "note": "(stereo not drawn)", "Percent Effect": 46.61}
{"molecule": "Cc1ccc2c(c1)C1(CCNCC1)CN2C(=O)CN(C)C.O=C(O)C(F)(F)F.O=C(O)C(F)(F)F", "Percent Effect": 0.8832}
{"molecule": "CCOc1cccc2c1OCC(C(=O)NS(=O)(=O)c1ccc(Br)s1)=C2", "Percent Effect": -17.73}
{"molecule": "CC(Cn1cccn1)NCc1nc(-c2cccs2)no1", "note": "(stereo not drawn)", "Percent Effect": 28.55}
{"molecule": "O=C(c1ccncc1)N1CCCC1c1nc(O)cc(-c2ccccn2)n1", "note": "(stereo not drawn)", "Percent Effect": -36.16}
{"molecule": "CN(C)C(=O)c1cnc2n1CCN(Cc1ccsc1)C2.O=C(O)C(F)(F)F", "Percent Effect": 1.254}
{"molecule": "COCCN1CCN(Cc2cccc(C(=O)N(C)C)c2)CC1", "Percent Effect": -27.32}
{"molecule": "Cc1cccc(SC2CCN(C(=O)CCCn3cnnn3)CC2)c1", "Percent Effect": 50.26}
{"molecule": "O=C(NCCNc1cc(-n2cccc2)ncn1)c1cccs1", "Percent Effect": 57.48}
{"molecule": "COc1ccc(CN(C)[C@@H]2CN(C(=O)c3cccnc3)C[C@H]2O)cc1", "Percent Effect": 29.94}
{"molecule": "COC(=O)c1ccc(N2CCC(c3ccccc3)CC2)nn1", "Percent Effect": 26.44}
{"molecule": "CCN1CCc2cc(-c3cncn3CCNC3CCS(=O)(=O)C3)ccc21.Cl", "note": "(stereo not drawn)", "Percent Effect": 12.29}
{"molecule": "O=C(Cc1ccccc1)NCc1ncc(-c2ccccc2C(=O)O)cn1", "Percent Effect": 23.42}
{"molecule": "Cc1nn(C)cc1C1CC(=O)Nc2c1cnn2C", "note": "(stereo not drawn)", "Percent Effect": 30.3}
{"molecule": "COCc1cccc(NC(=O)N(C)Cc2ncc(C)c(OC)c2C)c1", "Percent Effect": -1.951}
{"molecule": "Cc1cc2ccccc2n1CCC(=O)N1CCC[C@H]1C(N)=O", "Percent Effect": 9.96}
{"molecule": "Cn1c(Cn2cccn2)nnc1C1CCN(Cc2cccnc2)CC1", "Percent Effect": -9.114}
{"molecule": "COc1ccc(OC)c(C2CCN(CC(C)(C)N3CCOCC3)C2)c1", "note": "(stereo not drawn)", "Percent Effect": -53.82}
{"molecule": "CCc1noc(CN(Cc2cccs2)CC2CCCO2)n1", "note": "(stereo not drawn)", "Percent Effect": -2.113}
{"molecule": "COc1cccc(S(=O)(=O)N2CCOC(C)(C(N)=O)C2)c1", "note": "(stereo not drawn)", "Percent Effect": 8.35}
{"molecule": "COC(=O)C(NC(=O)c1ccc(N(C)C)nc1)c1ccccc1", "note": "(stereo not drawn)", "Percent Effect": 107.9}
{"molecule": "O=C(N1CCCC(n2cncn2)C1)C1(c2cccc(F)c2)CCCC1", "note": "(stereo not drawn)", "Percent Effect": -7.361}
{"molecule": "Cc1cc2ccccc2n1CCC(=O)N1CCC2(CC1)CNC(=O)C2", "Percent Effect": -9.599}
{"molecule": "Cc1nn(C)c(Cl)c1CNCc1cccnc1N1CCCCC1.Cl", "Percent Effect": 10.36}
{"molecule": "CC1CCC(NS(=O)(=O)CC(=O)NCC2CCC2)CC1", "note": "(stereo not drawn)", "Percent Effect": 57.41}
{"molecule": "CCCc1cc(=O)n(CC(=O)NCCOC)c(-n2nc(C)cc2C)n1", "Percent Effect": 61.91}
{"molecule": "O=C(c1cc(C2CC2)[nH]n1)N1CCN(Cc2ccc(Cl)cc2)CC1", "Percent Effect": -11.68}
{"molecule": "CN(Cc1cccc(F)c1)Cc1nc2c(cnn2C)c(=O)[nH]1", "Percent Effect": -23.35}
{"molecule": "O=C1NC[C@]2(CC[C@@H](C(=O)N3CCCC(O)C3)CC2)Oc2ccccc21", "note": "(stereo partly drawn)", "Percent Effect": -1.738}
{"molecule": "CCN(Cc1ccncc1)CC1(O)CCN(C(=O)c2cnn(C)c2)C1", "note": "(stereo not drawn)", "Percent Effect": -5.524}
{"molecule": "COCC(=O)N1CCN(S(=O)(=O)c2cccs2)[C@H]2CS(=O)(=O)C[C@H]21", "Percent Effect": 5.268}
{"molecule": "O=C(NCCN1CCOCC1)Nc1cnc2cc(Cl)ccc2c1O", "Percent Effect": -4.322}
{"molecule": "CC(C)c1cc2c(s1)NC(c1ccccn1)NC2=O", "note": "(stereo not drawn)", "Percent Effect": -1.811}
{"molecule": "Oc1ccc(N2CCN(Cc3cc4c(cc3Br)OCCO4)CC2)cc1", "Percent Effect": 104.9}
{"molecule": "Cc1ccc(N2C[C@@H]3OCCN(Cc4c(C)noc4C)[C@@H]3C2)nn1", "Percent Effect": 2.66}
{"molecule": "CC(C)Oc1cccc(C(O)CNC(=O)CCc2ccncc2)c1", "note": "(stereo not drawn)", "Percent Effect": 31.72}
{"molecule": "CCc1sc(-c2nnc(CNCCn3cc(C)cn3)o2)cc1C", "Percent Effect": 69.26}
{"molecule": "Cn1cc(-c2c(C#N)c(N)nc3c2CCc2[nH]ccc2-3)cc1C#N", "Percent Effect": 1.934}
{"molecule": "Cn1ccnc1-c1nc(N2CCCCC2)ncc1-c1ccccc1F", "Percent Effect": 56.75}
{"molecule": "O=C(NCCc1cccc(F)c1)C1(n2cnnn2)CCCCC1", "Percent Effect": 18.95}
{"molecule": "Cn1cnnc1S(=O)(=O)C1CCN(S(=O)(=O)c2ccc(Cl)s2)CC1", "Percent Effect": 6.004}
{"molecule": "O=C1CC(N2CCN(c3ccccc3O)CC2)C(=O)N1Cc1cccs1", "note": "(stereo not drawn)", "Percent Effect": 63.35}
{"molecule": "O=C(CCCOCc1ccccc1)N1CCCC(c2ncc[nH]2)C1", "note": "(stereo not drawn)", "Percent Effect": 18.83}
{"molecule": "Cc1nc(CN2CC(CO)Oc3ccccc32)sc1C", "note": "(stereo not drawn)", "Percent Effect": 83.41}
{"molecule": "Cc1nc(C)n(CC2CCCN2CCCc2nc3ccccc3o2)n1", "note": "(stereo not drawn)", "Percent Effect": 0.1227}
{"molecule": "CN(Cc1cccs1)C1CCC[C@@H]2CN(C(=O)c3cccn3C)C[C@H]12", "note": "(stereo partly drawn)", "Percent Effect": 28.44}
{"molecule": "N#Cc1ncn(CCC(=O)Nc2c(Cl)cccc2Cl)n1", "Percent Effect": 58.03}
{"molecule": "Fc1cnc(N2CCO[C@H]3[C@H](OCC4CCOCC4)CC[C@@H]32)nc1.O=C(O)C(F)(F)F", "Percent Effect": -12.23}
{"molecule": "Cc1nonc1OCCNC(=O)COc1ccc(Cl)cc1Cl", "Percent Effect": 17.56}
